Screening data as filed in PubChem.
SARS PLpro yeast = qHTS of Yeast-based Assay for SARS-CoV PLP | S. cerevisiae expressing SARS-CoV PLpro, growth rescue | Potency, µM (series often up to 32.9 µM), without a hit: at the top dose activity, positive = growth rescue, actives largely listed as activators | hit rate 0.19% among 330,000; calls by dose curve; further: 0% is about no effect; nearly all actives have a fitted effect of over 55% in size
Tb PYK inh = qHTS of Trypanosoma Brucei Inhibitors; TbPYK enzyme, Kinase-Glo Plus ATP luminescence, 45 min; Potency, µM (titrated, usually from 76.8 µM), without a hit: at the top dose activity, negative = inhibition, most hits filed as inhibitors; hit rate 0.12% among 410,000; pyruvate kinase (Trypanosoma brucei), Q57TT1; further: on the % scale 0 is the no-effect control and ±100 the full control effect; nearly all actives have a fitted effect of over 50% in size
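Readout: single end-point luminescence (Kinase-Glo Plus, 10 min). Reaction conditions were TbPYK/substrate plus 130 uM ADP, 45 min at RT, pH 7.2 TEA buffer. No-enzyme wells served as controls, and data were normalized before concentration-response fitting.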
Sm TGR inh = qHTS Assay for the Inhibitors of Schistosoma Mansoni Peroxiredoxins. Potency, µM (highest dose often 114 µM), inactives show top-dose activity change, negative = inhibition, actives largely listed as inhibitors. AID 485364, 2010. Schistosoma mansoni thioredoxin glutathione reductase (TGR), Q962Y6. hit rate 3% among 360,000. purified TGR, DTNB reduction, TNB absorbance 405 nm; further: on the % scale 0 is the no-effect control and ±100 the full control effect; nearly all actives have a fitted effect of over 60% in size
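TGR 20 nM + NADPH 100 uM (dispensed conc.), cpd preinc 15 min RT; start with NADPH (500 uM addition) then DTNB (15 mM addition). Kinetic TNB absorbance, 405 nm filter. Four-parameter Hill fit across titration.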
AmpC inh no detg = qHTS Inhibitors of AmpC Beta-Lactamase (assay without detergent); AmpC nitrocefin hydrolysis, absorbance 480 nm, 0.0001% Triton; hit rate 0.52% among 330,000; P00811; Potency, µM (highest dose often 57.1 µM), for inactives: at the highest dose activity change, negative = inhibition, actives largely listed as inhibitors;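 further: plate controls were no compound for no effect and no enzyme for full effect; nearly all actives have a fitted effect of over 20% in size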
Target sequence (P00811 whole entry, looked up): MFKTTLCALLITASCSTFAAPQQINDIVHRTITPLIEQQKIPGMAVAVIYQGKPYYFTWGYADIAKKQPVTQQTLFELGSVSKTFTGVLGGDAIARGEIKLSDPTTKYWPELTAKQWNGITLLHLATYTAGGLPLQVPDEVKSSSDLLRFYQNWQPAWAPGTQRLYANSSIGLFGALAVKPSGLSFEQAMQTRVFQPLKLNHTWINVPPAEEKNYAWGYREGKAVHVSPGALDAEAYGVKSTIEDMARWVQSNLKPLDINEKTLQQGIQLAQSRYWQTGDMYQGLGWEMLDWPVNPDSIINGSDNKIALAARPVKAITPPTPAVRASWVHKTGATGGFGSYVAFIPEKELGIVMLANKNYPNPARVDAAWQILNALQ
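20 mM phosphate pH 7.0 + 0.01% (detergent screen) or 0.0001% Triton X-100; 5.3 nM AmpC reagent; cpd preinc 15 min RT; nitrocefin (800 uM stock) to start; A480 q20 s × 4 min; Activity was normalised to no-enzyme and no-compound control wells.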
AmpC inh detg = qHTS Inhibitors of AmpC Beta-Lactamase (assay with detergent) | P00811 | Potency, µM (series often up to 114 µM), inactives show top-dose activity change, negative = inhibition, most hits filed as inhibitors | AmpC hydrolysis of nitrocefin, absorbance 480 nm, 0.01% Triton | hit rate 0.041% among 370,000;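 further: 0% = no-compound wells and -100% = no-enzyme wells; nearly all actives have a fitted effect of over 25% in size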
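AmpC (5.3 nM in the dispensed reagent) in 20 mM phosphate pH 7.0 with 0.01% (detergent screen) or 0.0001% Triton X-100 was preincubated with compounds for 15 min at room temperature. Nitrocefin was then added from an 800 uM solution, and hydrolysis was followed at 480 nm.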
RE007 growth inh = qHTS Assay for Inhibitors of the HIV-1 protein Vpr; S. pombe RE007 Vpr strain, BacTiter-Glo ATP luminescence, 24 h; Potency, µM (series often up to 92.2 µM), inactives show at the highest dose activity change, negative = less growth, hits mostly inhibitors; hit rate 0.21% among 360,000; AID 651644, 2012; active means well fitted falling curve with a large enough effect; inconclusive means small, poorly fitted or top-dose-only effect; inactive means no such curve, though single readings can be large or run the other way; further: on the % scale 0 is the no-effect control and ±100 the full control effect; nearly all actives have a fitted effect of over 50% in size
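Fission yeast RE007 carrying one integrated HIV-1 vpr copy, seeded at OD 0.01 in PMG+AL medium with 23 nL pinned compound. Grown 24 h at 30 degrees; viability read by BacTiter-Glo luminescence after 5 min.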
* = called active by the depositor; ? = inconclusive; / = no result shown; [ ] = remark or other dose. Sampled rows, rich in hits. Any-hit rate of the full collection: about 3.3%. Unless noted, the call rests on the fitted dose curve; in most records, active means well fitted curve in the direction sought with a large enough effect; inconclusive means small, poorly fitted or top-dose-only effect, or another doubt; inactive means no such curve, though single readings can be large; an effect the other way counts as inactive or inconclusive. Potency means the concentration at half of the fitted maximal effect.

SMILES | SARS PLpro yeast | Tb PYK inh | Sm TGR inh | AmpC inh no detg | AmpC inh detg | RE007 growth inh
Cc1ccc2oc(=O)c3cc(C(=O)Nc4cccc(C#N)c4)sc3c2c1 | / | 5% | 2% | / | 16% | /
O=C(Cn1ncc(Cl)c(Cl)c1=O)NC1CCS(=O)(=O)C1 (stereo not drawn) | 2% | 2% | 6.3µM* | -10% | ? | 14%
COc1ccccc1Nc1nn2c(=O)c3ccc(C(=O)NCCc4ccccc4)cc3nc2s1 | / | 6% | 1% | / | 21% | /
COc1cc(/C=C/C(=O)OCC(=O)NC(=O)NC23CC4CC(CC(C4)C2)C3)ccc1OCC#N | -1% | -6% | -2% | 8.9µM* | -6% | 18%
Nc1ccccc1C#CC(=O)c1ccccc1 | -12% | -3% | 0.5µM* | -23% | -6% | /
COc1ccccc1/C=C1/C(=O)ON=C1C | 3% | -28% | -13% | 3% | 1% | 15%
COc1ccc(-c2nc(CN3CCN(C(=O)c4ccco4)CC3)c(C)o2)cc1OC | 17% | -12% | 28µM* | 85% | 1% | -5%
Cc1ccc(S(=O)(=O)/N=C2/NC(=O)/C(=C\c3cc(Br)cc(Br)c3O)S2)cc1 | 2% | -15% | 28µM* | -6% | 9% | -3%
Cc1cc(C)cc(N2C(=O)CSC23C(=O)N(CC(=O)Nc2ccc(F)cc2F)c2ccccc23)c1 (stereo not drawn) | / | -7% | 6% | / | -6% | /
Cc1nc2nc(N)nn2c(C)c1C/C=C/c1ccccc1 | 1% | 1% | 16µM* | -11% | ? | 11%
COc1ccc(-n2c(Cc3cccn3C)nnc2SCC(=O)NCc2ccc(F)cc2)cc1 | -1% | -9% | -36% | 84% | ? | 0%
O=C(NCc1ccc(Cl)cc1)c1cnc(N2CCCCC2)c2ccccc12 | / | 2% | -1% | / | -6% | /
CCOC(=O)N1CCc2c(sc3c2c(=O)n(CCc2ccccc2)c(=O)n3Cc2ccc(C)cc2C)C1 | / | -2% | 1% | / | 9% | /
CCOc1ccccc1N(CC(=O)Nc1ccc(OC)c(Cl)c1)S(=O)(=O)c1ccccc1 | / | -16% | 2% | / | -6% | /
Cc1ccc(S(=O)Cc2nc(-c3ccc(C(=O)NC(C)c4ccccc4)cc3)oc2C)cc1 (stereo not drawn) | / | -14% | 14µM* | / | 18% | /
O=C(Nc1cc(Cl)cc(Cl)c1)c1ccc(F)c(S(=O)(=O)N2CCc3ccccc32)c1 | / | 3% | 5% | / | -4% | /
COCCN(CCOC)Cc1c(O)ccc2c1O/C(=C\c1ccco1)C2=O | -3% | 3% | 3.5µM* | -19% | -9% | 7%
Cc1c(NC(=O)c2ccccc2)cc(C(C)C)c(O)c1S(=O)(=O)c1ccc(Cl)cc1 | / | 1% | -2% | / | -4% | /
COc1ccc(NC(=O)C2CCC(CNS(=O)(=O)c3ccc(Br)s3)CC2)c(OC)c1 (stereo not drawn) | / | -1% | 0% | / | -5% | /
COc1ccc(C(=O)OCc2cc(=O)n3nc(-c4cccs4)sc3n2)cc1 | / | 1% | 0% | / | 24% | /
CCCCCCC(O)C/C=C/CCCCCCCC(=O)O (stereo not drawn) | / | -2% | / | / | / | /
CCc1ccc(N2Cc3ccccc3C2)cc1 | -3% | -5% | 18µM* | -19% | 7% | -11%
CCN(Cc1ccccc1)C(=O)c1sc2nc3n(c(=O)c2c1C)CCCC3 | / | -1% | -20% | / | 5% | /
CC1(C)CC(N2CCN(CCO)CC2)=CC(=S)N1 | 2% | 3% | 40µM* | -27% | -1% | 15%
CCCC(C)c1nnc(NC(=O)CCS(=O)(=O)c2ccccc2)s1 (stereo not drawn) | 2% | -15% | 89µM* | -4% | -11% | ?
SMILES | SARS PLpro yeast | Tb PYK inh | Sm TGR inh | AmpC inh no detg | AmpC inh detg | RE007 growth inh
C=CCOc1cccc(C2C(C(=O)c3ccco3)=C(O)C(=O)N2CCN2CCOCC2)c1 (stereo not drawn) | -5% | -13% | 25µM* | 21% | -2% | 4%
O=C(/C=C1\C(=O)Nc2ccccc21)/C=C1\C(=O)Nc2ccccc21 | -4% | ? | 13µM* | -36% | -11% | -6%
CCC(C)NC(=O)Cn1c(=O)n(-c2cc(OC)cc(OC)c2)c(=O)c2ccccc21 (stereo not drawn) | / | -1% | 2% | / | 5% | /
C[n+]1cccc2cccc([O-])c21 | -1% | -4% | 50µM* | -7% | -6% | 4%
Cc1ccc(-n2c(Cc3cccn3C)nnc2SCC(=O)Nc2nnc(C)s2)cc1 | -5% | -1% | -24% | 43% | ? | 17%
COC(=O)c1cccc(Nc2c(-c3ccc(O)cc3)nc3nc[nH]n23)c1 | / | 1% | ? | / | 8% | /
Cc1cccc(OCc2nnc(SCCC(=O)O)n2-c2ccccc2)c1 | 2% | -4% | 79µM* | -10% | ? | 8%
COCCCN1C(=O)/C(=C/c2ccc(CNS(=O)(=O)c3ccccc3)o2)C(C(=O)OC)=C1C | 0% | -11% | 11µM* | 20% | 5% | 21%
C=CCN1C(=O)C(Cc2ccc(F)cc2)S/C1=N/N=C/c1ccco1 (stereo not drawn) | 11% | -2% | -2% | -20% | ? | 14%
O=CN1N=C(c2ccccc2)CC1c1ccc(Cl)cc1 (stereo not drawn) | / | 1% | -4% | -6% | ? | 11%
COc1cc2c(cc1C1C(C#N)=C(N)OC3=C1C(=O)CC(C)(C)C3)OCO2 (stereo not drawn) | 4% | 7% | 89µM* | -25% | -1% | -8%
Cc1cccc(OCc2n[nH]c(=S)n2C2CCCCC2)c1 | 4% | 13µM* | -4% | -11% | ? | 1%
Cc1ccc(C(CC(=O)Nc2ccc(C)cc2C)N2Cc3ccccc3C2=O)cc1 (stereo not drawn) | / | 0% | 0% | / | 2% | /
O/N=C/c1ccccc1OCc1ccccc1Cl | -15% | 18% | -19% | -30% | 0% | 45µM*
Cc1ccc(N2C(=O)C3C4C=CC(CC4)C3C2=O)cc1[N+](=O)[O-] (stereo not drawn) | 3% | 1% | 50µM* | -9% | ? | -11%
Cc1ccc(NC(=O)Cn2ncc(Cl)c(Cl)c2=O)cc1S(=O)(=O)N1CCCCC1 | 2% | -2% | 8.9µM* | 4µM* | -2% | -3%
